Compound activity as filed in PubChem BioAssay.
PNC inhibitor – perinucleolar compartment assembly inhibition; PC3M PTB-GFP, PNC prevalence imaging, 16 h; active compounds read low; activity change (PNC), negative = inhibition, % at 10 µM; 140,000 compounds, 3.1% hits;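 active means readout at or below -70, meaning at least 70% loss of cells showing the perinucleolar compartment, a nuclear body marking cancer cells; inconclusive means readout between -30 and a set limit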;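 further: plate controls were DMSO wells for no effect and camptothecin positive control wells for full effect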
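Compounds are pinned in duplicate onto adhered PC3M cells stably expressing GFP-tagged PTB and incubated 16 h at 37 C. Cells are then fixed, nuclei stained with Hoechst, and PNC-positive cells counted.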
ALDH1A1 block – ALDH1A1 (human) enzyme inhibition; P00352; Purified ALDH1A1, NADH fluorescence, propionaldehyde substrate; 220,000 compounds, 7.3% hits; AID 1030; Potency, µM (top dose mostly 75.3 µM), for the others: at the highest dose activity, negative = inhibition, actives largely listed as inhibitors; active means well fitted inhibition curve with a large enough effect, not every such curve was filed as active; inconclusive means small, poorly fitted or top-dose-only effect, or another doubt; inactive means no such curve, though single readings can be large or run the other way;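 further: potency means the concentration at half of the fitted maximal effect; plate controls were no enzyme wells and a reference inhibitor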
Target sequence (P00352 whole entry, looked up): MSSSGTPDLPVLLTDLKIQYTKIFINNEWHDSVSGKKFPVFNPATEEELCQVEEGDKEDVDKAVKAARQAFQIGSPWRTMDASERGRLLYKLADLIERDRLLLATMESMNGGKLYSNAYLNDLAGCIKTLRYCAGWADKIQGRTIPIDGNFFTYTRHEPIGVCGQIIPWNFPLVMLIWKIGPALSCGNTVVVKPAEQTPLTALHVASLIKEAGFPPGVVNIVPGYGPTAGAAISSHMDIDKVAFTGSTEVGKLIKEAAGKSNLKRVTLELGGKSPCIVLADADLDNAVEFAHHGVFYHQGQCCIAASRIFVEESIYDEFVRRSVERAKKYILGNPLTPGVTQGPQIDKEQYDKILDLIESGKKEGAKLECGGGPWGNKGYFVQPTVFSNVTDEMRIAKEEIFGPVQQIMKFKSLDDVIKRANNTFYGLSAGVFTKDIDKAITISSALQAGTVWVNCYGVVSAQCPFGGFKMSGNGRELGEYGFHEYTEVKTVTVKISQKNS
HTT aggregate – reduces HttQ103-GFP aggregates in PC12 cells; PC12 HttQ103-GFP aggregates, Acumen cytometry, 40 h; 220,000 compounds, 1.1% hits; AID 1688; Potency, µM (titrated, usually from 46.1 µM), without a hit: at the top dose activity change, negative = inhibition, most hits filed as inhibitors; further: potency means the concentration at half of the fitted maximal effect; on the % scale 0 is the no-effect control and ±100 the full control effect; nearly all actives have a fitted effect of over 60% in size
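Read-out: GFP aggregate count by laser scanning cytometer (488 nm excitation, 500-530 nm emission, 1–25 µm objects >6 SD above background). Cells: PC12, inducible HTTex1-Q103-GFP, 100 nM tebufenozide; compounds titrated.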
HTT ATP protect – Huntington cell model cytoprotection by ATP luminescence. PC12 HTT-Q103 induced, cytoprotection, ATP luminescence, 40 h. Potency, µM (doses to about 56.4 µM), inactives show cytoprotection (ATP increase), actives largely listed as activators. 230,000 compounds, 0.14% hits. AID 1471; further: potency means the concentration at half of the fitted maximal effect; % of control where 0% means no effect; nearly all actives have a fitted effect of over 45% in size
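ATP quantification (ATPlite) reports survival of PC12 cells in which tebufenozide, 100 nM final, switches on Htt exon 1 with 103 glutamines linked to GFP; compounds are titrated.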
GoLoco inh red – blocks human Gai1 binding to RGS12 GoLoco peptide, red readout. P63096. Gai1:RGS12 GoLoco peptide FP, rhodamine, 10 min. Potency, µM (doses to about 61.6 µM), for the others: at the top dose activity, negative = inhibition, usual class: inhibitors. 230,000 compounds, 0.44% hits; active means well fitted inhibition curve with a large enough effect, not every such curve was filed as active; inactive means no such curve, though single readings can be large or run the other way; further: potency means the concentration at half of the fitted maximal effect; on the % scale 0 is the no-effect control and ±100 the full control effect; nearly all actives have a fitted effect of over 30% in size
HPGD block – inhibitors of human 15-hydroxyprostaglandin dehydrogenase (HPGD); Potency, µM, without a hit: at the highest dose activity change, negative = inhibition, hits mostly inhibitors; AID 894; purified HPGD, NADH fluorescence kinetic, PGE2 substrate; P15428; 150,000 compounds, 4.3% hits; active means well fitted inhibition curve with a large enough effect, not every such curve was filed as active; inconclusive means small, poorly fitted or top-dose-only effect, or another doubt; inactive means no such curve, though single readings can be large or run the other way; further: potency means the concentration at half of the fitted maximal effect; on the % scale 0 is the no-effect control and ±100 the full control effect
Target sequence (P15428 whole entry, looked up): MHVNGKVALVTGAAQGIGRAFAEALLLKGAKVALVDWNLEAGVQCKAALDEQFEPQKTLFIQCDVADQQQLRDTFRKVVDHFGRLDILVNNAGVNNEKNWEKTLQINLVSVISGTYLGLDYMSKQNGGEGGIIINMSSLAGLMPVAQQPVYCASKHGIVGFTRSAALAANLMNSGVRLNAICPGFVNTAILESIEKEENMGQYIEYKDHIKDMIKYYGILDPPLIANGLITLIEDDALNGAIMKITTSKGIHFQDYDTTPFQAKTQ
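NADH formation kinetics: reaction with 30 uM PGE2 and 1 mM NAD+ (final), 20 nM enzyme, Tris-HCl pH 8 with Tween 20, after 15 min compound preincubation at room temperature. Fluorescence change, last versus first of five reads.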
The depositor's hits bear a star; ? = inconclusive; / = not tested or not shown; [ ] = another dose, or the depositor's remark. This is a sample that favours compounds with a hit; in the whole collection about 11% have one here. Unless noted, the call rests on the fitted dose curve; in most records, active means well fitted curve in the direction sought with a large enough effect; inconclusive means small, poorly fitted or top-dose-only effect, or another doubt; inactive means no such curve, though single readings can be large; an effect the other way counts as inactive or inconclusive.

SMILES	PNC inhibitor	ALDH1A1 block	HTT aggregate	HTT ATP protect	GoLoco inh red	HPGD block
O=C(CSc1cccc[n+]1[O-])Nc1ccc(C(F)(F)F)cc1[N+](=O)[O-]	/	?	4%	19%[10 µM]	0%	/
CN1CCN(c2oc(-c3ccco3)nc2S(=O)(=O)c2ccccc2)CC1	4	28µM*	-1%	10%	6%	-16%
Cc1cccc(NC(=S)N(CCN(C)C)Cc2cc3cc(C)cc(C)c3[nH]c2=O)c1	3	3%	-2%	-2%[10 µM]	4%	-7%
Cc1noc(C)c1COc1ccc(C(=O)OCC(=O)Nc2cccc(S(=O)(=O)N3CCOCC3)c2)cc1	-4	5%	2%	-31%[10 µM]	2%	-3%
O=S(=O)(c1ccc(NC(=S)NC2CC2)cc1)N1CCOCC1	/	?	5%[9.22 µM]	-2%[10 µM]	1%	/
COc1ccc2cc(/C=N/NC(=O)c3c(Cl)cnn3C)c(Cl)nc2c1	-86*	?	1%	/	9%	?
CCOC(=O)CC1=NN(c2ccccc2)C(=O)/C1=C\c1ccc(OC)cc1OC	-19	?	1%	2%[10 µM]	0%	28µM*
CCOCC(=O)Nc1nc2ccccc2s1	-14	22µM*	?	3%[10 µM]	7%	-3%
COCCOC(=O)C1=C(C)NC(=O)NC1/C=C/c1ccccc1 (stereo not given)	32	-3%	16%	10%[10 µM]	-3%	-8%
CCOC(=O)C1=C(C)NC(=O)NC1c1cccs1 (stereo not given)	/	0%	4%[9.22 µM]	22%[10 µM]	-18%	/
O=[N+]([O-])c1cccc(/C=N\NC2=CS(=O)(=O)C=C2)c1	/	-2%[13.5 µM]	/	6%[10 µM]	8%[14.2 µM]	-9%
CCOC(=O)CN1C(=O)S/C(=C/c2ccc(OC)c([N+](=O)[O-])c2)C1=O	-24	13µM*	2%	11%[10 µM]	2%	16µM*
CCC(C)NC(=S)N1CCN(C)CC1 (stereo not given)	/	22µM*	-18%	-62%	3%	/
O=c1oc2ccccc2c(NCc2ccccc2)c1[N+](=O)[O-]	?	11µM*	-10%	0%[10 µM]	12%	25µM*
O=[N+]([O-])c1ccc(Cl)c2cccnc12	/	18µM*	-2%	-12%	14%	/
Cc1ccccc1-c1cncnc1N1CCNCC1	/	-9%	/	7%	4%	-2%
O=C(NNC(=O)c1c(F)cccc1F)c1ccccc1-n1cccc1	/	7%	14%	5%	6%	/
O=C(/C=N/O)Nc1cccnc1	-100*	2%	-6%	29%[10 µM]	5%	-13%
COc1ccccc1CN1CC[C@@]2(CCCN(S(C)(=O)=O)C2)C1	/	-9%	/	14%	2%	1%
COc1ccc(OC)c(-n2nnnc2SCC(=O)Nc2ccc(C(=O)N3CCCCC3)cc2)c1	47	1.4µM*	-22%	5%[10 µM]	-2%	0.35µM*
Cc1ccc(OCC(=O)N2CCN(c3nnc(-c4ccc(C)cc4)c4ccccc34)CC2)cc1	25	14µM*	3%[9.22 µM]	-84%	0%	-16%
O=C(NC1CCCC1)C(c1cccnc1)N(C(=O)c1csnn1)C1CC1 (stereo not given)	27	8%	6%	-18%[10 µM]	5%	-3%
CNC(=O)NNC(=O)c1onc(-c2c(Cl)cccc2Cl)c1C(=O)OC	/	/	34%[9.22 µM]	2%[10 µM]	0%	/
O=C(Cc1ccccc1)N1CCN(S(=O)(=O)c2cccc([N+](=O)[O-])c2)CC1	/	?	19%[9.22 µM]	16%[10 µM]	7%	/
CCCCc1nc2c(c3c1C[C@H](C)OC3)CN(C(=O)Cc1cccs1)CC2	/	3%[13.5 µM]	/	-15%[10 µM]	6%[14.2 µM]	-7%
SMILES	PNC inhibitor	ALDH1A1 block	HTT aggregate	HTT ATP protect	GoLoco inh red	HPGD block
O=C1C=C(N2CCOCC2)C2(CCCCC2)O1	/	?	0%[9.22 µM]	-8%[10 µM]	9%	/
Cc1cccc(NC(=O)c2ccc(COc3ccc4ccccc4c3)o2)n1	/	-8%	-2%[9.22 µM]	-1%[10 µM]	4%	/
O=C(c1ccccc1)[C@H](Nc1ccc2ccccc2c1)c1ccccc1	/	-13%[13.5 µM]	/	-7%[10 µM]	4%[14.2 µM]	-13%
Cc1ccccc1N=Nc1c(C)[nH]n(C(N)=S)c1=O	-113*	20µM*	-21%	/	1%	-24%
O=C(CCCNS(=O)(=O)c1ccccc1)NCc1ccco1	5	-10%	8%	19%[1.9 µM]	0%	-4%
Cc1ccc(-n2c(SCCN)nnc2-c2cccc(C)c2)cc1	/	/	-9%[9.22 µM]	7%[10 µM]	0%	/
CCCCNC(=O)C1CCC(CNS(=O)(=O)c2ccc(C)cc2)CC1 (stereo not given)	/	10µM*	5%	/	7%	/
COc1ccccc1CNC(=O)C(CCSC)NC(=O)C1CCC(C)CC1 (stereo not given)	-4	-1%	-3%	5%	0%	-3%
O=C(NNC1=NCCC1)c1cccc(S(=O)(=O)N2CCCC2)c1	-107*	8%	-1%	/	2%	-10%
CCCCCCCOC(=O)c1ccc(OC(=O)c2cccnc2)cc1	25	?	-8%[1.84 µM]	15%	-21%	22µM*
COCC1C2CC[C@H]3C(OCc4ccc(F)cc4C(F)(F)F)OC[C@]4(C)[C@H]3C2=C(CN4C(=O)OC(C)(C)C)[C@H](C)C1COC (stereo not given in full)	/	-4%	/	2%	3%	-10%
CN(Cc1ccccc1)C1=CC(=[N+]2CCCC2)CC(C)(C)C1	/	/	-36%[9.22 µM]	-53%[10 µM]	-18%	/
O=C(CN1CCC(Cc2ccccc2)CC1)Nc1ccc2c(c1)OCCO2	16	28µM*	-3%[9.22 µM]	10%	1%	-8%
CN(CCO)c1cc(N2CCCCC2)c2nonc2c1[N+](=O)[O-]	/	16µM*	9%	-30%	-8%	/
COc1ccccc1-n1c(SCC(=O)NCc2ccc3c(c2)OCO3)nc2cc([N+](=O)[O-])ccc21	-10	1.1µM*	8%	-3%[10 µM]	6%	-18%
CC(C)(C)N=C1NN=C(c2cc3ccccc3o2)CS1	0	22µM*	12%	-56%[10 µM]	/	/
Cc1cc(C)c(-c2csc(NC(=O)c3n[nH]c(=O)c4ccccc34)n2)c(C)c1	-89*	10%	-18%	1%[10 µM]	6%	-6%
Cn1c(=O)cc2c3c(c(N4CCCCC4)ccc31)C(=O)c1ccccc1-2	/	/	6%[9.22 µM]	-12%[10 µM]	16µM*	/
COCCCNC(=O)CN(c1cccc(Cl)c1)S(C)(=O)=O	?	2µM*	0%	7%	-7%	-9%
